Assay [1] in a line: qHTS for Inhibitors of Plasmodium falciparum (DD2) proliferation (AID 504314).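 For activity, negative = inhibition: parasite DNA measured by SYBR Green fluorescence after red cell lysis; plate controls were DMSO vehicle for no effect and artemisinin wells for full effect.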 Note: potency is the fitted concentration of half-maximal effect. In outline: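 Erythrocytes infected with P. falciparum (0.3% parasitemia, 2.5% hematocrit final) were incubated with compounds for 72 h at 37C, 5% CO2. Parasite DNA was detected by SYBR Green I fluorescence after saponin/Triton lysis, normalized to artemisinin (0.29 uM) and DMSO controls.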
(In qHTS, concentration-response curves come from the screen itself.)

Assay [2] in a line: qHTS for Inhibitors of Plasmodium falciparum (GB4) proliferation (AID 504315). Note: nearly all actives have a fitted effect of over 50% in size. Note: potency is the fitted concentration of half-maximal effect. In a few lines:
(§1)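 Erythrocytes infected with P. falciparum line (0.3% parasitemia, 2.5% hematocrit final) incubated with compounds 72 h at 37 °C, 5% CO2; SYBR Green lysis buffer added, fluorescence read next day. Normalized to 0.29 uM artemisinin and DMSO.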

Assay [3] in a line: qHTS for Inhibitors of Plasmodium falciparum (7G8) proliferation (AID 504316). Note: nearly all actives have a fitted effect of over 65% in size. Note: potency is the fitted concentration of half-maximal effect. In outline:
as §1

In assay [4] the target is Atrial natriuretic peptide receptor 1 (Homo sapiens) (UniProt P16066). Briefly: Natriuretic polypeptide receptor (hNpr1) antagonism - Pilot CMLD screen (AID 1347052; calls by dose curve;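 note: cGMP level read as GloSensor luciferase luminescence after agonist stimulation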; note: potency is the fitted concentration of half-maximal effect).
Assay [5] can be described thus: qHTS for Inhibitors of Plasmodium falciparum (HB3) proliferation (AID 504318). Note: nearly all actives have a fitted effect of over 60% in size. Note: potency is the fitted concentration of half-maximal effect. In a few lines:
as §1

A short description of assay [6]: qHTS for Inhibitors of Plasmodium falciparum (CP250) proliferation (AID 504320).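 Note: plate controls were DMSO vehicle for no effect and 0.29 µM artemisinin control for full effect.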 In outline: as §1
The target in assay [7] is Rap guanine nucleotide exchange factor 3 (Homo sapiens) (UniProt O95398). Kind of assay: Confirmatory qHTS for antagonist of cAMP-regulated guanine nucleotide exchange factor 3 (EPAC1) (AID 1645880).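 Note: plate controls were DMSO only for no effect and full effect of the ATA control for full effect; nearly all actives have a fitted effect of over 55% in size.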 In outline:
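Nucleotide exchange uses 100 nM EPAC1, 250 nM RAP1B-BODIPY-GDP and 50 uM GDP, with compounds in a concentration-titration series. After 5 min at room temperature, fluorescence (480 nm ex/540 nm em) is read every 5 min for 30 min. Data are normalized to control ATA and DMSO.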

For assay [8] the target is unchanged. Briefly: Confirmatory qHTS for agonist of cAMP-regulated guanine nucleotide exchange factor 3 (EPAC1) (AID 1645881).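 Note: EPAC1 catalysed release of BODIPY-GDP from Rap1B seen as fluorescence loss; 100% = effect of cAMP agonist control; nearly all actives have a fitted effect of over 75% in size.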
Assay [9] concerns the target Rap guanine nucleotide exchange factor 4 (Homo sapiens) (UniProt Q8WZA2). Briefly: Confirmatory qHTS for agonist of cAMP-regulated guanine nucleotide exchange factor 4 (EPAC2) (AID 1645884).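 Note: nucleotide exchange releases bodipy-GDP from Rap1 and this lowers its fluorescence; % is set by controls: 0 for no effect and ±100 for the full control effect; nearly all actives have a fitted effect of over 65% in size.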
The target is the same in assay [10]. Briefly: Confirmatory qHTS for antagonist of cAMP-regulated guanine nucleotide exchange factor 4 (EPAC2) (AID 1645885). Note: % is set by controls: 0 for no effect and ±100 for the full control effect; nearly all actives have a fitted effect of over 25% in size.
Assay [11] addresses Rap guanine nucleotide exchange factor 3 (Homo sapiens) (UniProt O95398). Kind of assay: Counterscreen qHTS for antagonist of cAMP-regulated guanine nucleotide exchange factor 3 (EPAC1) (AID 1645888).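 Note: fluorescence loss as bound BODIPY-GDP is released from Rap1B; % of control where 0% means no effect.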 In a few lines: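 Rap1B-BODIPY-GDP 250 nM + GDP 50 uM; cpds 7-pt, final 9.74 nM–152 uM (activator mode) or from 7.32 nM upwards (inhibitor mode); RT; FI 480/540 nm at 5 and 30 min, then ± cAMP, reread.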
(In general: The purpose of a counterscreen is to sort out artefacts and off-target activity.)

Values joined by “and” are separate entries in the source; they are usually repeats but may differ in a detail not shown here. Equal values may be shown once. Inconclusive results are not listed. Unmarked numbers belong to inactive results. Active and inactive are the calls of the source. Unless noted, calls come from the whole dose curve; as a rule, active = well fitted curve in the direction sought with a large enough effect; inconclusive = small, poorly fitted or top-dose-only effect, or another doubt; inactive = no such curve, though single readings can be large; an effect the other way counts as inactive or inconclusive.

Chain of Rap guanine nucleotide exchange factor 3 (Homo sapiens) (O95398 whole entry, looked up): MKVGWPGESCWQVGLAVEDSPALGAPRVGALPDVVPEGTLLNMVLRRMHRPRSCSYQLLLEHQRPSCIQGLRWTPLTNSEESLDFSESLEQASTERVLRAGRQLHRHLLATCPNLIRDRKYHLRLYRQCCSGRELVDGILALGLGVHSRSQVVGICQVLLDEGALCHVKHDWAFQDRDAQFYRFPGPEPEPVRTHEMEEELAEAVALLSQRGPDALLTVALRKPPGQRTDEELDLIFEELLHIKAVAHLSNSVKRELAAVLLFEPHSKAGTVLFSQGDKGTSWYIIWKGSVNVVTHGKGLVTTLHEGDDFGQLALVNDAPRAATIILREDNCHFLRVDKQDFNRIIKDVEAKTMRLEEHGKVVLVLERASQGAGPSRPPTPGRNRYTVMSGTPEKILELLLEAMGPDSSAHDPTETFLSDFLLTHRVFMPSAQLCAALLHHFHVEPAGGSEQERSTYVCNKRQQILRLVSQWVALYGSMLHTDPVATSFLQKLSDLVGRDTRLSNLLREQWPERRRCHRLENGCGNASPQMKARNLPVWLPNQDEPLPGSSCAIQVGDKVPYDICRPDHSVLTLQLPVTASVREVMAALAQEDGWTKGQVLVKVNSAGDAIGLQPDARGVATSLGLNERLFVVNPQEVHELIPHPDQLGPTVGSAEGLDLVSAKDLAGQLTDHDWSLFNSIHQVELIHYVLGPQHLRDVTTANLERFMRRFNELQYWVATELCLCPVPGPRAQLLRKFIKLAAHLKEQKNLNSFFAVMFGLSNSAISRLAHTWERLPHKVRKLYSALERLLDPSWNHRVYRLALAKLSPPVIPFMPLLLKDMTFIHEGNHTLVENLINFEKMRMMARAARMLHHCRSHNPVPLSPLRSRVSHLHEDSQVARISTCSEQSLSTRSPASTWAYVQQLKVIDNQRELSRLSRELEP
Chain of Atrial natriuretic peptide receptor 1 (Homo sapiens) (P16066 whole entry, looked up): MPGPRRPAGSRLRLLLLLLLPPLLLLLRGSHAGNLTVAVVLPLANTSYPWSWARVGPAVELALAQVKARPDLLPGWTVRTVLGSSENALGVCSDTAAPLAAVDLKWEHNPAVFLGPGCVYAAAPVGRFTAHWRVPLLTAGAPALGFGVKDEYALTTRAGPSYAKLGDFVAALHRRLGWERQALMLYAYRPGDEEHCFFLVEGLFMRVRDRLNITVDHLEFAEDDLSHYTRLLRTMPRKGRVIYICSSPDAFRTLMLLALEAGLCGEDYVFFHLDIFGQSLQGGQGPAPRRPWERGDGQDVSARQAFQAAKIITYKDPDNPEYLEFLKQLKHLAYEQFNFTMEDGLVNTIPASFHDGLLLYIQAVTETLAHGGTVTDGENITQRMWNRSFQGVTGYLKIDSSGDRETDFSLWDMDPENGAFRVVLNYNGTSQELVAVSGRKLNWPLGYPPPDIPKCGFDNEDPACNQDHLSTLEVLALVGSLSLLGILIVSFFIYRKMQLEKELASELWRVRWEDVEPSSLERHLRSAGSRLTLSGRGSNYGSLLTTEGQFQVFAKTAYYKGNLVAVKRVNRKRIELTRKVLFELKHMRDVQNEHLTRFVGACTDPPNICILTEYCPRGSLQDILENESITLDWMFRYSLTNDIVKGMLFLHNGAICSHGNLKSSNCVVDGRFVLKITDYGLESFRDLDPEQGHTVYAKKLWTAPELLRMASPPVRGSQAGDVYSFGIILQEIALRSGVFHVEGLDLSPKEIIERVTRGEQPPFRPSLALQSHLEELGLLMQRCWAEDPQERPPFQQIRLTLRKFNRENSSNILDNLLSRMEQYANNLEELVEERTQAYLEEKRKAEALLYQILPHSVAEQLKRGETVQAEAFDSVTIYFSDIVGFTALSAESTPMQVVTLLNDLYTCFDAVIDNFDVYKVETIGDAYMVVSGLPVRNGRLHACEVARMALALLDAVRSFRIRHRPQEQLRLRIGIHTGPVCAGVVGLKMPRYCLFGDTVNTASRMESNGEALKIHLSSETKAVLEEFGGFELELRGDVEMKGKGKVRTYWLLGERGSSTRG
Chain of Rap guanine nucleotide exchange factor 4 (Homo sapiens) (Q8WZA2 whole entry, looked up): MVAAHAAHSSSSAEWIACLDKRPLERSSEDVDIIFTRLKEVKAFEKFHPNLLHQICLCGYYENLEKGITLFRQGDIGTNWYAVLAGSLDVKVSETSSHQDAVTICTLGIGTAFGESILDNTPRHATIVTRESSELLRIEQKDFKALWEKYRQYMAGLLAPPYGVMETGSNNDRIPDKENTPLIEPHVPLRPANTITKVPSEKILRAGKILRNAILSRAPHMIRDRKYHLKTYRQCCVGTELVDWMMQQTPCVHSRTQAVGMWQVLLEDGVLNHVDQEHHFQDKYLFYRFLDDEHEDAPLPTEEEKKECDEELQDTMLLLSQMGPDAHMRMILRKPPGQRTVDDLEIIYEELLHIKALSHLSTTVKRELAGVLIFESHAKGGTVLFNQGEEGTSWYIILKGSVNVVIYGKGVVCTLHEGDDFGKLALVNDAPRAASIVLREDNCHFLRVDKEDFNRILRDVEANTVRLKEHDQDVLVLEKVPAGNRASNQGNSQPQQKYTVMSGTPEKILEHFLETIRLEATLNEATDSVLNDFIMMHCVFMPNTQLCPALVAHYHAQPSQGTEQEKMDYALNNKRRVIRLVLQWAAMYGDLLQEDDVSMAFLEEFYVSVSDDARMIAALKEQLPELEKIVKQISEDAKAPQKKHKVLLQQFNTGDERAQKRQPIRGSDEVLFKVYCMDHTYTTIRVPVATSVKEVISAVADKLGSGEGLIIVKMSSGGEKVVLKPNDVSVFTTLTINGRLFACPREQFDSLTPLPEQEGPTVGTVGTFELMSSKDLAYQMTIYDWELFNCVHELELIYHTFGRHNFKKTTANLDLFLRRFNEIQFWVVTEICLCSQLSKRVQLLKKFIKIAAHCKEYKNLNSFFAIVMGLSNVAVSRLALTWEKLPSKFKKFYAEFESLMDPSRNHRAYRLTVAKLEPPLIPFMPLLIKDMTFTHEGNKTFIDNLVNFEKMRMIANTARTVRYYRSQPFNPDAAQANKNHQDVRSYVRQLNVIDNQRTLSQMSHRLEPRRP

As to `COC(=O)NC(c1ccccc1)c1c[nH]c2ccccc12` (stereo not given), the Potency entry in [1], in assay [2], in assay [3] and in assay [4] was “inactive” throughout.

Take `CCc1cc2c(nc1CC)CCN(CCC(C)=NOC[C@@H](C)[C@H](OCc1ccccc1)C(C)C)C2`: the Potency entry in assay [4] is “inactive”.

`COC(=O)C1=C(C(=O)OC)[C@@H]2N(Cc3ccccc3)c3ccccc3[C@@]23C[C@@H](C(=O)OC)N(C(=O)Nc2ccccc2F)C3=N1`: the Potency result in assay [1], in assay [2] and in [3] was “inactive” throughout. Further, the Potency in assay [4] is 3350 nM (active).

Consider `COC(=O)CC=C[C@@H](C)[C@H](O)c1ccccc1Br`, for which the Potency entry in [1] and in [4] was “inactive” throughout.

With `CC(C)CON=C1C[C@@H](O)[C@@H](O)[C@@H]2[C@H]3C(=O)N(C[C@@H]4CCCO4)C(=O)[C@@H]3CC[C@H]12`, the Potency entry in [1], in [2], in [3], in [5] and in [4] was “inactive” throughout.

In the case of `COc1ccc(COC(=O)NN=C2C[C@@H](O)[C@@H](O)[C@@H]3[C@H]4C(=O)N(Cc5ccccc5)C(=O)[C@@H]4CC[C@@H]23)cc1`, the Potency entry in [1], in [2], in assay [3] and in assay [4] was “inactive” each time.

As for `C=CCOC(=O)C(C(C)=O)[C@@H](NC(=O)OC)c1ccc2ccccc2c1` (stereo not given in full), the Potency result in assay [1], in assay [2], in assay [3] and in [4] was “inactive” each time.

For `COC(=O)[C@@H]1CC[C@H](C)[C@@H](c2ccc(C)cc2)N1C(=O)c1ccc(C=NOC[C@@H](O)[C@H]2O[C@@H]3OC(C)(C)O[C@H]3[C@@H]2O)cc1`, the Potency result in assay [1], in [2] and in assay [4] was “inactive” each time. Moreover, the Potency in assay [3] was 1.2 µM (active).

`CCN(CC)CCCN=C1NC(c2cccc(F)c2)C(C(=O)OC)=C(C)N1Cc1ccccc1` (stereo not given): the Potency result in assay [1], in [2] and in assay [4] was “inactive” each time.

`CC#CCN1c2ccccc2[C@]23CCC(=O)N(Cc4ccco4)C2=NC(C(=O)OC)=C(C(=O)OC)[C@H]13`: in assay [4], the Potency result was “inactive”.

In the case of `COC(=O)CCC(=O)OC1(C)C(=O)C=C2C=C(C3CC3)N(CCCOC(C)C)C=C2C1=O` (stereo not given), the activity, negative = inhibition in assay [1] was -1.07% [at 1.12 µM]. Moreover, the Potency entry in assay [5], in [6], in assay [4], in assay [7] and in assay [10] was “inactive” each time. Further, the call in assay [8], in assay [9] and in [11] was inactive.

For `CC=COC(=O)N[C@@H](c1cccc(C)c1)[C@]1(C(=O)OCC)CCCC1=O`, the Potency result in assay [1], in assay [2], in assay [3] and in assay [4] was “inactive” throughout.

In the case of `CC1(OC(=O)CCc2ccccc2)C(=O)C=C2C=C(c3ccc(C#N)cc3)N(CC3CC3)C=C2C1=O` (stereo not given), in assay [1], the activity, negative = inhibition is -3.92% [at 1.12 µM]. Also, the Potency result in assay [2] and in assay [4] was “inactive” each time.

`COCOc1cc(OC)ccc1C(=O)C=Cc1ccc2c(c1)OCO2`: the Potency result in [4] was “inactive”.

In the case of `CCCCCCCc1cc2ccccc2c2c(C=O)c(CCCC)c(C(=O)OC)n12`, the Potency entry in [1], in assay [2] and in assay [4] was “inactive” each time.

Take `COCOc1cc(OC)ccc1C(=O)C=Cc1ccc([N+](=O)[O-])cc1`: the Potency in assay [1] was 1500 nM (active); in assay [2] it was 1690 nM (active). Also, the Potency entry in assay [4] is “inactive”.

With `COc1ccc(-c2nc3c(c4c2C[C@H](c2ccccc2)OC4)CN(S(=O)(=O)c2ccc(C)cc2)CC3)c(C)c1`, the activity, negative = inhibition in [1] is -0.2% [at 1.12 µM]. Besides, the Potency in assay [2] was 1690 nM (active); in assay [3], 1.69 µM (active) and 1.9 µM (active); in [5], 2130 nM (active). Besides, the Potency result in [4] was “inactive”.

With `COC(=O)C1=C[C@@H]([C@@H](C)[C@H](OC)c2ccccc2Br)[C@@H]2OCCC[C@H]12`, the Potency entry in [1], in [2], in assay [3], in assay [5] and in assay [4] was “inactive” in each case.

Regarding `O=C1OC2(CCCCC2)CC2=C1[C@H]1O[C@](CCCCN3C(=O)c4ccccc4C3=O)(Cc3ccccc31)O2`, the Potency in [1] is 1500 nM (active); in assay [2], 1690 nM (active); in assay [3], 1.69 µM (active); in assay [5], 1900 nM (active). In addition, the Potency result in assay [4] was “inactive”.

As for `COCCN1C(=O)C2=C(C1=O)C1N(C)c3ccccc3[C@@]13C[C@@H](CO)N=C3N2` (stereo not given in full), the Potency result in assay [1], in assay [2], in [3], in [5] and in [4] was “inactive” throughout.
